Screening results (PubChem BioAssay)
The entries come from a sample that favours hits as a whole.
HT1080 IDH1KD tx – toxicity to HT-1080 IDH1 knockdown cells (counter line) | HT-1080 IDH1 knockdown viability, ATP luminescence, 48 h | 360,000 tested, 2% active | Potency, µM (titrated, usually from 46.1 µM), for the others: top-dose activity, negative = toxicity, actives largely listed as cytotoxic;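 note: potency is the fitted concentration of half-maximal effect; 0% = DMSO wells and -100% = cell-free medium wells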
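Cytotoxicity counter-line: IDH1KD HT-1080, 48 h, CellTiter-Glo. Curves classed by r2, magnitude and activity.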
DT40 TDP1 no CPT – qHTS for Inhibitors of human tyrosyl-DNA phosphodiesterase 1 (TDP1): qHTS in cells in absence of CPT | AID 686978, 2013 | 420,000 tested, 15% active | Potency, µM (highest dose often 46.2 µM), without a hit: top-dose activity change, negative = growth inhibition, actives largely listed as inhibitors | DT40 Tdp1-/- hTDP1 cells, no CPT, ATP luminescence, 48 h; note: potency is the fitted concentration of half-maximal effect; nearly all actives have a fitted effect of over 55% in size
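Stably hTDP1-transfected Tdp1-null chicken DT40 cells were treated with library compounds minus camptothecin and grown for at least 48 hr at 37 °C, after which cellular ATP was quantified by luminescence.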
HT1080NT lethal – kills 2HG-producing HT-1080-NT fibrosarcoma cells; AID 686970; Potency, µM (titrated, usually from 46.1 µM), without a hit: at the top dose activity, negative = less viability, most hits filed as cytotoxic; HT-1080-NT fibrosarcoma viability, CellTiter-Glo ATP luminescence, 48 h; 360,000 tested, 1.6% active;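 note: NT is the 2HG producing partner of a matched IDH1 knockdown line; potency is the fitted concentration of half-maximal effect; 0% = DMSO-treated cells and -100% = media-only wells without cells; nearly all actives have a fitted effect of over 55% in size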
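Fibrosarcoma NT cells, 750 per well in 5% FBS RPMI, were exposed to compound for 48 hours. Viability: CellTiter-Glo luminescence.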
IL1B secr inh – inhibitors of inflammasome signaling (IL-1 beta secretion); THP-1 LPS/ATP IL-1B secretion, AlphaLISA, 16 h; hits give low values; activity change, % at 57.5 µM; 360,000 tested, 4.7% active; in the data active = activity change below about -50%; inconclusive = mostly about -30% to -49%
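Secreted IL-1B measured by AlphaLISA bead assay after 16 h compound exposure of THP-1 cells; compounds (final up to 57.5 uM) added 1 h before LPS (250 ng/mL) and ATP (1.25 mM) stimulation; lower signal means less secretion.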
ALOX12 inh – blocks human arachidonate 12S-lipoxygenase; 580,000 tested, 1.1% active; Potency, µM (doses to about 108 µM), for inactives: at the top dose activity change, negative = inhibition, hits mostly inhibitors; purified 12hLO, xylenol orange hydroperoxide absorbance; P18054; note: potency is the fitted concentration of half-maximal effect
Target sequence (P18054 whole entry, looked up): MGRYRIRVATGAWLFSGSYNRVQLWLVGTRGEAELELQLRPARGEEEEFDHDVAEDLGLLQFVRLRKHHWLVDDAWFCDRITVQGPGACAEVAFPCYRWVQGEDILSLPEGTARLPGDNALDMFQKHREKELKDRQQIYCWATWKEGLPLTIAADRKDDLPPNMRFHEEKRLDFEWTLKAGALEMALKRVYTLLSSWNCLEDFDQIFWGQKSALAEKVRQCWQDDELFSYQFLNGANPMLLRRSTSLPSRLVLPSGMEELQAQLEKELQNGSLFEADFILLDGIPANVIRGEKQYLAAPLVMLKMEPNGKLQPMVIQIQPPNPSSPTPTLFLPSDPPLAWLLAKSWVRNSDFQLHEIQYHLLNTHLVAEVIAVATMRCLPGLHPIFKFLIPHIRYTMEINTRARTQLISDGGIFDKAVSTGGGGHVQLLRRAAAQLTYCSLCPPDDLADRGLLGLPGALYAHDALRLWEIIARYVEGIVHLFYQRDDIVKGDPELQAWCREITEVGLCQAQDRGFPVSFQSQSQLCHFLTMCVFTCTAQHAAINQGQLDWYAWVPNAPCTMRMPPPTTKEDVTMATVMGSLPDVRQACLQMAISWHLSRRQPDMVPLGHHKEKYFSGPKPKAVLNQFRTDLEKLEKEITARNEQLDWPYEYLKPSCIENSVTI
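Hydroperoxide product was detected by ferrous iron/xylenol orange as the 573 to 405 nm absorbance ratio. Arachidonic acid at 40 uM (final) was turned over for 30 min at room temperature by 150 nM human 12hLO, pH 7.0 Hepes buffer, after 15 min compound preincubation.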
TDP1 cell CPT – DT40-hTDP1 cell growth loss with CPT; chicken DT40 Tdp1-/-;hTDP1 cells + 20 nM CPT, ATP luminescence, 48 h; Potency, µM (highest dose often 46.2 µM), for inactives: top-dose activity change, negative = growth inhibition, hits mostly inhibitors; 420,000 tested, 12% active; AID 686979; note: potency is the fitted concentration of half-maximal effect; nearly all actives have a fitted effect of over 55% in size
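Chicken DT40 Tdp1-/- cells stably complemented with human TDP1 were seeded at 400 cells/well in medium containing 20 nM camptothecin, exposed to pin-transferred compounds, and grown at 37 °C for at least 48 hr. Viability was read as ATP luminescence.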
Active calls of the source: *; ! = not confirmed by another sample; [ ] = dose if it differs, or a comment. Unless noted, calls come from the whole dose curve; as a rule, active = well fitted curve in the direction sought with a large enough effect; inconclusive = small, poorly fitted or top-dose-only effect, or another doubt; inactive = no such curve, though single readings can be large; an effect the other way counts as inactive or inconclusive. Unless noted, % is set by controls: 0 for no effect and ±100 for the full control effect.

Screening CC(c1nc2ccccc2c(=O)[nH]1)N1CCN(S(=O)(=O)c2ccc(F)c(Cl)c2)CC1 (stereo not given) returned HT1080 IDH1KD tx -16.7%, DT40 TDP1 no CPT inconclusive, HT1080NT lethal -19.9%, IL1B secr inh -4.2, ALOX12 inh -1.0% and TDP1 cell CPT 18.4µM*.
For COc1ccc(C(O)c2nc(-c3ccc(C)c(C)c3)cs2)cc1 (stereo not given) the results were HT1080 IDH1KD tx -5.7%, DT40 TDP1 no CPT inconclusive, HT1080NT lethal 0.3%, IL1B secr inh 63.4, ALOX12 inh -13.0% and TDP1 cell CPT inconclusive.
Screening Cc1ccc(-c2nc(CS(=O)(=O)CC(=O)NCCCSC3CCCCC3)c(C)o2)cc1 returned ALOX12 inh 3.0%.
COc1ccc(-c2cc(C(=O)N3CCCCC3)c3ccccc3n2)cc1OC was read as HT1080 IDH1KD tx -8.7%, DT40 TDP1 no CPT -50.0%, HT1080NT lethal -11.4%, IL1B secr inh -69.3*, ALOX12 inh inconclusive and TDP1 cell CPT inconclusive.
CCOCCOc1nc2c(c(=O)n(C)c(=O)n2C)n1Cc1ccccc1 was read as ALOX12 inh -0.6%.
Screening O=NNc1nc2ccccc2n1Cc1ccccc1 returned HT1080 IDH1KD tx inconclusive, DT40 TDP1 no CPT 2.31µM*, HT1080NT lethal inconclusive, IL1B secr inh 201.3, ALOX12 inh -0.9% and TDP1 cell CPT 4.61µM*.
For COc1cc(CNc2cccc3[nH]c(C(F)(F)F)nc23)cc(OC)c1 the results were HT1080 IDH1KD tx -6.6%, DT40 TDP1 no CPT 25.9µM*, HT1080NT lethal -15.0%, IL1B secr inh 41.1, ALOX12 inh -4.8% and TDP1 cell CPT 23.1µM*.
CN(C)CCN(Cc1ccccc1)S(=O)(=O)c1ccc(-c2cc(C(F)(F)F)on2)s1 was read as DT40 TDP1 no CPT 11.6µM*, ALOX12 inh inconclusive and TDP1 cell CPT 14.6µM*.
For N#Cc1ccc(/C=C/C(=O)c2cc3cc(Cl)ccc3o2)cc1 the results were ALOX12 inh 17.1%.
For CCNC(=S)N=Nc1c(O)[nH]c2ccc(C(C)C)cc12 the results were HT1080 IDH1KD tx -21.2%, DT40 TDP1 no CPT 5.17µM*, HT1080NT lethal 2.0%, IL1B secr inh -14.8, ALOX12 inh 11.3% and TDP1 cell CPT 5.17µM*.
Screening Cc1cccc(C(=O)NCCN2CCN(c3ccccc3)CC2)c1 returned HT1080 IDH1KD tx 8.1%, DT40 TDP1 no CPT -18.6%, HT1080NT lethal -0.7%, IL1B secr inh -13.3, ALOX12 inh inconclusive and TDP1 cell CPT -8.7%.
Screening CCc1cccc(NC(=S)N(CCC(C)C)C(C)c2cccs2)c1 (stereo not given) returned ALOX12 inh 39.8µM*.
CC(NC(=O)CCCCCN1C(=O)c2ccccc2C1=O)c1ccc2c(c1)CCCC2 (stereo not given) was read as HT1080 IDH1KD tx -15.1%, DT40 TDP1 no CPT -24.3%, HT1080NT lethal 0.0%, IL1B secr inh 2.6, ALOX12 inh inconclusive and TDP1 cell CPT -27.4%.
For Cc1ccc(S(=O)(=O)N/N=C/c2cc(Br)ccc2O)cc1 the results were HT1080 IDH1KD tx -26.7%, DT40 TDP1 no CPT -9.6%, HT1080NT lethal -29.2%, IL1B secr inh 21.8, ALOX12 inh -20.3% and TDP1 cell CPT inconclusive.
Screening O=C(COc1ccc(/C=N/NS(=O)(=O)c2ccccc2)cc1)Nc1cccc(Cl)c1 returned HT1080 IDH1KD tx inconclusive, DT40 TDP1 no CPT 20.6µM*, HT1080NT lethal inconclusive, IL1B secr inh -11.0, ALOX12 inh 32.6% and TDP1 cell CPT inconclusive.
`CN(C)Cc1ccc(-c2cc3c(ccn3Cc3cccnc3)c(C3=CCOCC3)n2)cc1` gave ALOX12 inh -4.9%[176 µM].
COc1ccc(NS(=O)(=O)c2ccc3c(c2)[C@H]2C=CC[C@H]2[C@@H](c2ccc(C(=O)O)cc2)N3)cc1 was read as HT1080 IDH1KD tx -0.5%, DT40 TDP1 no CPT inconclusive, HT1080NT lethal -0.1%, IL1B secr inh 3.0, ALOX12 inh 28.2µM*! and TDP1 cell CPT inconclusive.
For CCN1C(=O)[C@H]2[C@@H](c3ccc(-c4ccc(F)cc4)cc3)N[C@@](C)(C(=O)OC)[C@H]2C1=O the results were HT1080 IDH1KD tx 14.3%, DT40 TDP1 no CPT 20.6µM*, HT1080NT lethal inconclusive, IL1B secr inh -12.4, ALOX12 inh -9.2% and TDP1 cell CPT 23.1µM*.
Cc1cccc(OCC(=O)N(Cc2cccs2)c2ccc(Cl)cc2)c1C was read as DT40 TDP1 no CPT inconclusive, ALOX12 inh 0.0% and TDP1 cell CPT inconclusive.
Screening COc1cc(Cl)c(NS(=O)(=O)c2ccc3c(c2)CC(C)N3C(=O)C2CCC2)c(OC)c1 (stereo not given) returned DT40 TDP1 no CPT 5.8µM*, ALOX12 inh -7.4% and TDP1 cell CPT 6.51µM*.
Screening CC(C)C(O)(C(=O)NNc1ccccc1)C(C)C returned HT1080 IDH1KD tx 11.2%, DT40 TDP1 no CPT -11.8%, HT1080NT lethal 14.4%, IL1B secr inh -5.5, ALOX12 inh 95.7% and TDP1 cell CPT 0.6%.
`COc1ccc(OC)c(NC(=O)c2cccn2-c2nnc(N3CCCCC3)s2)c1` gave DT40 TDP1 no CPT inconclusive, ALOX12 inh -4.9% and TDP1 cell CPT 20.6µM*.
`CCN(CC)CCNC(=O)c1cn(CC)c2ccc(S(=O)(=O)N3CCc4ccccc4C3)cc2c1=O` gave HT1080 IDH1KD tx 0.5%, DT40 TDP1 no CPT inconclusive, HT1080NT lethal -2.7%, IL1B secr inh -28.3, ALOX12 inh 28.9% and TDP1 cell CPT inconclusive.
For N/C(=N\N=C\c1ccnc2ccccc12)SC1CC(=O)N(c2ccc(Br)cc2)C1=O (stereo not given) the results were HT1080 IDH1KD tx -1.4%, DT40 TDP1 no CPT 14.6µM*, HT1080NT lethal -12.9%, IL1B secr inh -0.4, ALOX12 inh 0.6% and TDP1 cell CPT inconclusive.
O=C(N/N=C/c1cc(Cl)ccc1O)c1cccnc1 was read as HT1080 IDH1KD tx inconclusive, DT40 TDP1 no CPT 1.03µM*, HT1080NT lethal inconclusive, IL1B secr inh 234.0, ALOX12 inh 2.1% and TDP1 cell CPT 0.92µM*.
